# According to the supplement of paper PMC10037445:
# Whole data set: some 2,900 compounds, median “NF-kB SEAP reporter activity, fold change vs agonist alone” near 0.99, cut for the highest 2% near 2.6. For the sample, the highest values were picked, then their nearest neighbours and some compounds at random.
# How the values were obtained:
# [1] = system: RAW-Dual; test: NF-kB SEAP reporter activity, fold change vs agonist alone; cytotoxicity flag (confluency mask): not cytotoxic; higher = enhanced NF-kB activity
# How it was run: (§1)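 After 50 nL of library stock was delivered by pin tool to RAW-Dual macrophages (50,000 cells/well, DMEM, 384-well plates), a PRR agonist was added 1 h later and the plates were kept at 37 °C, 5% CO2. Twenty hours later, IRF was read from supernatant by QuantiLuc luminescence and NF-κB by QuantiBlue absorbance at 620 nm. Reporter activity is stated as fold change over agonist-alone wells. Wells with IncuCyte confluency under 70% of agonist controls in both mask sets were counted as cytotoxic.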
# [2] = system: RAW-Dual; test: NF-kB SEAP reporter activity, fold change vs agonist alone; higher = enhanced NF-kB activity
# How it was run: as §1
# [3] = system: RAW-Dual; test: NF-kB SEAP reporter activity, fold change vs agonist alone; cytotoxicity flag (confluency mask): cytotoxic (confluency <70% of control); higher = enhanced NF-kB activity
# How it was run: as §1
# [4] = agonist: ODN 1826 (TLR9) 0.5 ug/mL
# [5] = agonist: Pam2CSK4 (TLR2/6) 0.1 ug/mL
# [6] = agonist: Pam3CSK4 (TLR2/1) 0.1 ug/mL
# [7] = library stock concentration (final ~1000-fold dilution): 10 mM, cytotoxicity flag (confluency mask): not cytotoxic, agonist: Imiquimod (TLR7) […]
# [8] = library stock concentration (final ~1000-fold dilution): 10 mM, cytotoxicity flag (confluency mask): not cytotoxic, agonist: MPLA (TLR4) […]
compound,measurement,setting,value
CC(C)(C)NCC(O)COc1ccccc1C1CCCC1.CC(C)(C)NCC(O)COc1ccccc1C1CCCC1.O=S(=O)(O)O (centres undefined) (library stock concentration (final ~1000-fold dilution): 10 mM),NF-kB SEAP reporter activity,[1]; agonist: LPS (TLR4) 0.1 ug/mL,0.844
same,NF-kB SEAP reporter activity,[1]; [4],1.08
same,NF-kB SEAP reporter activity,[1]; [5],0.857
same,NF-kB SEAP reporter activity,[1]; [6],0.842
CC(C)(C)NCC(O)COc1ccccc1C1CCCC1.CC(C)(C)NCC(O)COc1ccccc1C1CCCC1.O=S(=O)(O)O (centres undefined),NF-kB SEAP reporter activity,[2]; [7],1.29
same,NF-kB SEAP reporter activity,[2]; [8],1.32
CN1CCc2c(c3ccccc3n2Cc2ccc(C(=O)NO)cc2)C1,NF-kB SEAP reporter activity,[2]; [7],1
same,NF-kB SEAP reporter activity,[2]; [8],1.11
CN1CCc2c(c3ccccc3n2Cc2ccc(C(=O)NO)cc2)C1 (library stock concentration (final ~1000-fold dilution): 10 mM),NF-kB SEAP reporter activity,[1]; agonist: LPS (TLR4) 0.1 ug/mL,1.15
same,NF-kB SEAP reporter activity,[1]; [4],1.21
same,NF-kB SEAP reporter activity,[1]; [5],0.779
same,NF-kB SEAP reporter activity,[1]; [6],1.15
CN1CCc2c(c3ccccc3n2Cc2ccc(C(=O)NO)cc2)C1.Cl (library stock concentration (final ~1000-fold dilution): 10 mM),NF-kB SEAP reporter activity,[1]; agonist: LPS (TLR4) 0.1 ug/mL,5.1
same,NF-kB SEAP reporter activity,[1]; [4],1.71
same,NF-kB SEAP reporter activity,[1]; [5],1.08
same,NF-kB SEAP reporter activity,[1]; [6],1.59
CN1CCc2c(c3ccccc3n2Cc2ccccc2)C1.CN1CCc2c(c3ccccc3n2Cc2ccccc2)C1.O=S(=O)(O)c1cccc2c(S(=O)(=O)O)cccc12 (library stock concentration (final ~1000-fold dilution): 2 mM),NF-kB SEAP reporter activity,[1]; agonist: LPS (TLR4) 0.1 ug/mL,1.29
same,NF-kB SEAP reporter activity,[1]; [4],0.722
same,NF-kB SEAP reporter activity,[1]; [5],0.952
same,NF-kB SEAP reporter activity,[1]; [6],0.958
CN1CCc2c(c3ccccc3n2Cc2ccccc2)C1.CN1CCc2c(c3ccccc3n2Cc2ccccc2)C1.O=S(=O)(O)c1cccc2c(S(=O)(=O)O)cccc12,NF-kB SEAP reporter activity,"[2]; library stock concentration (final ~1000-fold dilution): 2 mM, cytotoxicity flag (confluency mask): not cytotoxic, agonist: MPLA (TLR4) […]",1.15
CN1CCc2c(c3ccccc3n2Cc2ccc(C(=O)NO)cc2)C1.Cl,NF-kB SEAP reporter activity,[2]; [7],2.44
same,NF-kB SEAP reporter activity,[2]; [8],2.55
CC(C)N(CCC(=O)c1ccc2ccccc2c1)Cc1ccccc1.Cl (library stock concentration (final ~1000-fold dilution): 10 mM),NF-kB SEAP reporter activity,[3]; agonist: LPS (TLR4) 0.1 ug/mL,0.45
same,NF-kB SEAP reporter activity,[3]; [4],0.518
same,NF-kB SEAP reporter activity,[3]; [5],0.615
same,NF-kB SEAP reporter activity,[3]; [6],0.442
CC(C)N(CCC(=O)c1ccc2ccccc2c1)Cc1ccccc1.Cl,NF-kB SEAP reporter activity,"[2]; library stock concentration (final ~1000-fold dilution): 10 mM, cytotoxicity flag (confluency mask): cytotoxic (confluency <70% of control), agonist: Imiquimod (TLR7) […]",1.07
same,NF-kB SEAP reporter activity,"[2]; library stock concentration (final ~1000-fold dilution): 10 mM, cytotoxicity flag (confluency mask): cytotoxic (confluency <70% of control), agonist: MPLA (TLR4) […]",0.507
Cc1cc(Nc2ccc(NC(=O)c3ccc(Nc4ccnc5ccccc45)cc3)cc2)nc(N)n1 (library stock concentration (final ~1000-fold dilution): 10 mM),NF-kB SEAP reporter activity,[1]; agonist: LPS (TLR4) 0.1 ug/mL,2.34
same,NF-kB SEAP reporter activity,[1]; [4],0.228
same,NF-kB SEAP reporter activity,[1]; [5],0.856
same,NF-kB SEAP reporter activity,[1]; [6],1.34
Cc1[nH]nc(C(F)(F)F)c1Cc1sc2c(c1C(=O)N1CC(C)(O)CO1)c(=O)n(C)c(=O)n2C(C)C (centres undefined),NF-kB SEAP reporter activity,[2]; [7],1.11
same,NF-kB SEAP reporter activity,[2]; [8],1.25
CC(=O)N1CCC(Nc2cc(C(=O)NCC(O)CN3CCc4ccccc4C3)ncn2)CC1 (centres undefined),NF-kB SEAP reporter activity,[2]; [7],0.92
same,NF-kB SEAP reporter activity,[2]; [8],1.03
CC(=O)N1CCC(Nc2cc(C(=O)NCC(O)CN3CCc4ccccc4C3)ncn2)CC1 (centres undefined) (library stock concentration (final ~1000-fold dilution): 10 mM),NF-kB SEAP reporter activity,[1]; agonist: LPS (TLR4) 0.1 ug/mL,1.08
same,NF-kB SEAP reporter activity,[1]; [4],0.948
same,NF-kB SEAP reporter activity,[1]; [5],1.13
same,NF-kB SEAP reporter activity,[1]; [6],1.17
O=C(NCCO)c1cccc(-c2cc(Nc3ccc(OC(F)(F)F)cc3)ncn2)c1 (library stock concentration (final ~1000-fold dilution): 10 mM),NF-kB SEAP reporter activity,[1]; agonist: LPS (TLR4) 0.1 ug/mL,1.15
same,NF-kB SEAP reporter activity,[1]; [4],0.796
same,NF-kB SEAP reporter activity,[1]; [5],0.96
same,NF-kB SEAP reporter activity,[1]; [6],1.03
O=C(O)C1=C/C(=N\Nc2ccc(S(=O)(=O)Nc3ccccn3)cc2)C=CC1=O (library stock concentration (final ~1000-fold dilution): 10 mM),NF-kB SEAP reporter activity,[1]; agonist: LPS (TLR4) 0.1 ug/mL,1.65
same,NF-kB SEAP reporter activity,[1]; [4],1.26
same,NF-kB SEAP reporter activity,[1]; [5],0.969
same,NF-kB SEAP reporter activity,[1]; [6],0.851
CC1c2cccc(O)c2C(=O)C2=C(O)C3(O)C(=O)C(C(N)=O)=C(O)C(N(C)C)C3C(O)C21 (centres undefined) (library stock concentration (final ~1000-fold dilution): 10 mM),NF-kB SEAP reporter activity,[1]; agonist: LPS (TLR4) 0.1 ug/mL,1.81
same,NF-kB SEAP reporter activity,[1]; [4],0.966
same,NF-kB SEAP reporter activity,[1]; [5],0.896
same,NF-kB SEAP reporter activity,[1]; [6],0.885
O=C(Nc1ccc(OC(F)(F)F)cc1)c1sccc1NCc1ccnc2ccccc12 (library stock concentration (final ~1000-fold dilution): 10 mM),NF-kB SEAP reporter activity,[1]; agonist: LPS (TLR4) 0.1 ug/mL,2.86
same,NF-kB SEAP reporter activity,[1]; [4],1.18
same,NF-kB SEAP reporter activity,[1]; [5],0.672
same,NF-kB SEAP reporter activity,[1]; [6],1.07
Cc1cc(N=Nc2ccc(S(=O)(=O)Nc3ccccn3)cc2)c(N)cc1O,NF-kB SEAP reporter activity,[2]; [7],1.38
same,NF-kB SEAP reporter activity,[2]; [8],2.48
O=C(c1ccccc1)C(O)O (library stock concentration (final ~1000-fold dilution): 10 mM),NF-kB SEAP reporter activity,[1]; agonist: LPS (TLR4) 0.1 ug/mL,1.12
same,NF-kB SEAP reporter activity,[1]; [4],1.04
same,NF-kB SEAP reporter activity,[1]; [5],1.14
same,NF-kB SEAP reporter activity,[1]; [6],1.07
CC1c2cccc(O)c2C(=O)C2=C(O)C3(O)C(=O)C(C(N)=O)=C(O)C(N(C)C)C3C(O)C21 (centres undefined),NF-kB SEAP reporter activity,[2]; [8],1.13
Cc1cc(Nc2ccc(NC(=O)c3ccc(Nc4ccnc5ccccc45)cc3)cc2)nc(N)n1,NF-kB SEAP reporter activity,[2]; [7],1.31
same,NF-kB SEAP reporter activity,[2]; [8],2.36
Cc1cc(C)nc(NC(=S)N2CCN(Cc3ccc(C(F)(F)F)cc3)CC2)c1 (library stock concentration (final ~1000-fold dilution): 10 mM),NF-kB SEAP reporter activity,[1]; agonist: LPS (TLR4) 0.1 ug/mL,0.783
same,NF-kB SEAP reporter activity,[1]; [4],0.834
same,NF-kB SEAP reporter activity,[1]; [5],0.805
same,NF-kB SEAP reporter activity,[1]; [6],0.809
Cc1cc(N=Nc2ccc3c(c2)CCC(=O)N3)c(N)cc1O (library stock concentration (final ~1000-fold dilution): 10 mM),NF-kB SEAP reporter activity,[1]; agonist: LPS (TLR4) 0.1 ug/mL,1.42
same,NF-kB SEAP reporter activity,[1]; [4],1.33
same,NF-kB SEAP reporter activity,[1]; [5],0.692
same,NF-kB SEAP reporter activity,[1]; [6],1.22
O=C(NCCO)c1cccc(-c2cc(Nc3ccc(OC(F)(F)F)cc3)ncn2)c1,NF-kB SEAP reporter activity,[2]; [7],1.09
same,NF-kB SEAP reporter activity,[2]; [8],1.23
CCC(=O)OC1CC(=O)OC(C)C/C=C/C=C/C(O)C(C)CC(CC=O)C(OC2OC(C)C(OC3CC(C)(O)C(OC(=O)CC)C(C)O3)C(N(C)C)C2O)C1OC (centres undefined),NF-kB SEAP reporter activity,[2]; [7],0.961
same,NF-kB SEAP reporter activity,[2]; [8],1.07
Cc1[nH]nc(C(F)(F)F)c1Cc1sc2c(c1C(=O)N1CC(C)(O)CO1)c(=O)n(C)c(=O)n2C(C)C (centres undefined) (library stock concentration (final ~1000-fold dilution): 10 mM),NF-kB SEAP reporter activity,[1]; agonist: LPS (TLR4) 0.1 ug/mL,1.81
same,NF-kB SEAP reporter activity,[1]; [4],1.27
same,NF-kB SEAP reporter activity,[1]; [5],0.918
same,NF-kB SEAP reporter activity,[1]; [6],1.06
O=C(c1ccccc1)C(O)O,NF-kB SEAP reporter activity,[2]; [8],1.19
O=C(Nc1ccc(OC(F)(F)F)cc1)c1sccc1NCc1ccnc2ccccc12,NF-kB SEAP reporter activity,[2]; [7],1.77
same,NF-kB SEAP reporter activity,[2]; [8],2.25
Cc1cc(C)nc(NC(=S)N2CCN(Cc3ccc(C(F)(F)F)cc3)CC2)c1,NF-kB SEAP reporter activity,[2]; [7],0.758
same,NF-kB SEAP reporter activity,[2]; [8],0.954
O=C(O)C1=C/C(=N\Nc2ccc(S(=O)(=O)Nc3ccccn3)cc2)C=CC1=O,NF-kB SEAP reporter activity,[2]; [7],1.07
same,NF-kB SEAP reporter activity,[2]; [8],1.31
Cc1cc(N=Nc2ccc(S(=O)(=O)Nc3ccccn3)cc2)c(N)cc1O (library stock concentration (final ~1000-fold dilution): 10 mM),NF-kB SEAP reporter activity,[1]; agonist: LPS (TLR4) 0.1 ug/mL,3.77
same,NF-kB SEAP reporter activity,[1]; [4],2.32
same,NF-kB SEAP reporter activity,[1]; [5],0.966
same,NF-kB SEAP reporter activity,[1]; [6],2.13
Cc1cc(N=Nc2ccc3c(c2)CCC(=O)N3)c(N)cc1O,NF-kB SEAP reporter activity,[2]; [7],1.35
same,NF-kB SEAP reporter activity,[2]; [8],1.77
CCC(=O)OC1CC(=O)OC(C)C/C=C/C=C/C(O)C(C)CC(CC=O)C(OC2OC(C)C(OC3CC(C)(O)C(OC(=O)CC)C(C)O3)C(N(C)C)C2O)C1OC (centres undefined) (library stock concentration (final ~1000-fold dilution): 10 mM),NF-kB SEAP reporter activity,[1]; agonist: LPS (TLR4) 0.1 ug/mL,0.93
same,NF-kB SEAP reporter activity,[1]; [4],1.02
same,NF-kB SEAP reporter activity,[1]; [5],1.06
same,NF-kB SEAP reporter activity,[1]; [6],1.21
